The full data set covers some 7,900 targets. This sample favours those with a hit. About 0.6% of all pairs of compound and target were hits. Unmarked numbers belong to inactive results.
Tests used:
Assay in all cases: log2 fold change, soluble protein after heating vs DMSO (PISA); higher = thermal stabilisation; K562 cells, 10 uM, 30 min; active = over 0.2 and 3.5 SD of the protein, either way, in both replicates (recomputed)
[1] = compound: CS(=O)(=O)c1ccc(-c2cnc(N)c(C(=O)Nc3ccccc3)n2)cc1
Method in brief: (§1)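 K562 cells at 2×10^6 cells/mL were treated for 30 min with 10 μM compound, and aliquots were heated for 3 min over 48°C-58°C before pooling. Extraction used PBS with 0.5% NP-40 at 4°C, and soluble protein was the supernatant after 21,000xg for 90 min, measured by TMTpro 16plex LC-MS/MS with channel sums equalised. Thermal stability values, relative to control samples and from duplicates, are log2 fold changes.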

crizotinib = compound: C[C@@H](Oc1cc(-c2cnn(C3CCNCC3)c2)cnc1N)c1c(Cl)ccc(F)c1Cl [crizotinib]
Method in brief: as §1

[2] = compound: C[C@@H]1COCCN1C2=NC(=NC(=C2)C3(CC3)S(=O)(=O)C)C4=C5C=CNC5=CC=C4
Method in brief: as §1

[3] = compound: C[C@H](C1=CC=C(C=C1)C(=O)NC2=C3C=CNC3=NC=C2)N
Method in brief: as §1

duvelisib = compound: C[C@H](Nc1ncnc2nc[nH]c12)c1cc2cccc(Cl)c2c(=O)n1-c1ccccc1 [duvelisib]
Method in brief: as §1

gandotinib = compound: Cc1cc(Nc2cc(CN3CCOCC3)c3nc(C)c(Cc4ccc(Cl)cc4F)n3n2)n[nH]1 [gandotinib]
Method in brief: as §1

tozasertib = compound: Cc1cc(Nc2cc(N3CCN(C)CC3)nc(Sc3ccc(NC(=O)C4CC4)cc3)n2)n[nH]1 [tozasertib]
Method in brief: as §1

[4] = compound: Cc1cc(SCc2sc(-c3ccc(C(F)(F)F)cc3)nc2C)ccc1OCC(=O)O
Method in brief: as §1

doramapimod = compound: Cc1ccc(-n2nc(C(C)(C)C)cc2NC(=O)Nc2ccc(OCCN3CCOCC3)c3ccccc23)cc1 [doramapimod]
Method in brief: as §1

ispinesib = compound: Cc1ccc(C(=O)N(CCCN)[C@@H](c2nc3cc(Cl)ccc3c(=O)n2Cc2ccccc2)C(C)C)cc1 [ispinesib]
Method in brief: as §1

Sequence of UniProt Q96LJ8 (Q96LJ8 whole entry, looked up): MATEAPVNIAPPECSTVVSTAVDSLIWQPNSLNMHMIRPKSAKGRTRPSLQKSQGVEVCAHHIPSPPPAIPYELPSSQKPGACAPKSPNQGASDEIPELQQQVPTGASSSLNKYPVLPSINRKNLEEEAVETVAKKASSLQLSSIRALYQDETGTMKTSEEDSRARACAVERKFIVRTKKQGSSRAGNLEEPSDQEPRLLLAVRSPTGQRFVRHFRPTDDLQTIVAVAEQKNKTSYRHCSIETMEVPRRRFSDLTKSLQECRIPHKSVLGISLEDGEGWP
Sequence of UniProt O75554 (O75554 whole entry, looked up): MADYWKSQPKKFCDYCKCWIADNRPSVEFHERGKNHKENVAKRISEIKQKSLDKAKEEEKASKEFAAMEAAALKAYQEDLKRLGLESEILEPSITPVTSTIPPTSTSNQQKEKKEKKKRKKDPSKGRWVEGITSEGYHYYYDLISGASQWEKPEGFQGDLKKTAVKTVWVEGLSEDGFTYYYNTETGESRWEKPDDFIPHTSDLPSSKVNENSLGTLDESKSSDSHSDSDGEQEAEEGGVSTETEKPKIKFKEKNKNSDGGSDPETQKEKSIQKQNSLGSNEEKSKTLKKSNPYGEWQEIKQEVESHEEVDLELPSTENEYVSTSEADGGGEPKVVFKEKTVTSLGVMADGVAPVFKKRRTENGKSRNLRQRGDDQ
Sequence of UniProt Q96JC1 (Q96JC1 whole entry, looked up): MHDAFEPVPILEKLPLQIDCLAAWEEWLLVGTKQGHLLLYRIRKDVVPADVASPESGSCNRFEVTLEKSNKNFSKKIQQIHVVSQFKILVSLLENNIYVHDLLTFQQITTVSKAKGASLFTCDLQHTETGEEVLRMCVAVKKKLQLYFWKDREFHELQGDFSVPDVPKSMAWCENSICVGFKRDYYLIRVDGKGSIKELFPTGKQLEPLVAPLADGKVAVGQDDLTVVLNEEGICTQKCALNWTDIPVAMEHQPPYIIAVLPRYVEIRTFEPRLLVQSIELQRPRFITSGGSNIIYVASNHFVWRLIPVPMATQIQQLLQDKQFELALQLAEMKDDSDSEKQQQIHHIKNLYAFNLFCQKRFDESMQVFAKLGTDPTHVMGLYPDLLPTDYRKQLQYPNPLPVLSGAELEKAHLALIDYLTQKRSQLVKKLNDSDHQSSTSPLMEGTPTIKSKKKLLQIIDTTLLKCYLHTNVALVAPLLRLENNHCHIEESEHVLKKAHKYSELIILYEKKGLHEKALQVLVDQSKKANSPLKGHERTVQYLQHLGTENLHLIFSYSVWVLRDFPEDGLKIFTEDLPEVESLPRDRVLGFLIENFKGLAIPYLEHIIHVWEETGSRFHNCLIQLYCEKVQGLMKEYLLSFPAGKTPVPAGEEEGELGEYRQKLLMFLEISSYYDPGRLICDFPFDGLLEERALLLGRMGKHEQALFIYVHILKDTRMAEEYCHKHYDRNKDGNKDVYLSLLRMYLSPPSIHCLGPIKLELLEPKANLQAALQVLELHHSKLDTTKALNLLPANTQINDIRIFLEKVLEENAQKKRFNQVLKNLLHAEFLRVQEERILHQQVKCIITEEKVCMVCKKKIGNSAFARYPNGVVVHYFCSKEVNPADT
Sequence of UniProt P07951 (P07951 whole entry, looked up): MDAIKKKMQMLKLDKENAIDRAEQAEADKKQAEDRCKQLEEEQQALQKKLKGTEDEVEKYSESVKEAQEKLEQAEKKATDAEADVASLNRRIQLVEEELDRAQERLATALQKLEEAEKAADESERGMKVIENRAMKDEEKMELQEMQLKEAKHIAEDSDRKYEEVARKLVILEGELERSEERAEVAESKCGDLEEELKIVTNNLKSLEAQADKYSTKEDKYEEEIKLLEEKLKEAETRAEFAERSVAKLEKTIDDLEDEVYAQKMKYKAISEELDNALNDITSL
Sequence of UniProt P22314 (P22314 whole entry, looked up): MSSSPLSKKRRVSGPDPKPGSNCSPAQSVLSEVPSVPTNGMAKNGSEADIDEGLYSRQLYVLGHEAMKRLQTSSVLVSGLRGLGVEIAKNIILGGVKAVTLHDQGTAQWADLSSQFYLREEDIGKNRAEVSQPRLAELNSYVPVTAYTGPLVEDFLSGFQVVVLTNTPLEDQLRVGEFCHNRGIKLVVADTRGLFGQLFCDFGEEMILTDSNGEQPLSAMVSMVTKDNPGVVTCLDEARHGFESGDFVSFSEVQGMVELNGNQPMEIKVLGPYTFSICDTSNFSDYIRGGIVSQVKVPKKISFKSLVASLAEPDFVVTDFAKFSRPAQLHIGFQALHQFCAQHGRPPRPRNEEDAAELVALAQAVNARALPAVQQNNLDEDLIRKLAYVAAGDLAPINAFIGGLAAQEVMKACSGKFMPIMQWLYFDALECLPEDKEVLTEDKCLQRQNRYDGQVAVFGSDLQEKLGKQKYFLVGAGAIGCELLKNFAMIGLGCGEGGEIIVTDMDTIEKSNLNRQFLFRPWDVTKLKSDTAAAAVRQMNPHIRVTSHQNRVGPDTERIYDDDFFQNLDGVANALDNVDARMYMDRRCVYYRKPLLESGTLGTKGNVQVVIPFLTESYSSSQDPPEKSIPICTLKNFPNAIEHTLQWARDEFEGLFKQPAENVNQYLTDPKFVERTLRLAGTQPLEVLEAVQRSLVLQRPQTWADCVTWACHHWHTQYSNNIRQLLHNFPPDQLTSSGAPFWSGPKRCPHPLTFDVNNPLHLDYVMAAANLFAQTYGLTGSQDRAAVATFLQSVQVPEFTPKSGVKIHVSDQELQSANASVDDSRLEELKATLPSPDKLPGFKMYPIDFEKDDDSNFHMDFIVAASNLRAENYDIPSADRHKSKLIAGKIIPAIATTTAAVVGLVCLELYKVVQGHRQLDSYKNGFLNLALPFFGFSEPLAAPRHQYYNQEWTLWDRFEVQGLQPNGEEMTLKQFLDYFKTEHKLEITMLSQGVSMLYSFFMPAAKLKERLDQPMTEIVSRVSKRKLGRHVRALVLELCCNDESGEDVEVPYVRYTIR
Sequence of UniProt O15213 (O15213 whole entry, looked up): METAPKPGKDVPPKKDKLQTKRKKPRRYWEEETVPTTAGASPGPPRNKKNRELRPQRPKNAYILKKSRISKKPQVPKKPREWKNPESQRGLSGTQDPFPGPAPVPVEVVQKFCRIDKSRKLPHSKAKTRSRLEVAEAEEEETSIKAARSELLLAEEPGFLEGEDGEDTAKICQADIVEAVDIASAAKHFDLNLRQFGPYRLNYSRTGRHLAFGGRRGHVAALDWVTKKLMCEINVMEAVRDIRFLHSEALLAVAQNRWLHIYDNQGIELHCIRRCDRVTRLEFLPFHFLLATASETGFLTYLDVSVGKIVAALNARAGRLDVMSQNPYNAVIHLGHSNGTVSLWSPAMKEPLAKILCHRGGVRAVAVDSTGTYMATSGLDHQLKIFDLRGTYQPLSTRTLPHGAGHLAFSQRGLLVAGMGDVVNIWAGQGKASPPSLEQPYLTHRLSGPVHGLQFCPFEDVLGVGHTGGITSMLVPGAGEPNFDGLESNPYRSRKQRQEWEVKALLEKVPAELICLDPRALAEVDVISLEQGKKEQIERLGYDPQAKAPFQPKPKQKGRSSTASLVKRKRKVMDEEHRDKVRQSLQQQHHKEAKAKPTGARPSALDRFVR
Sequence of UniProt Q9BV38 (Q9BV38 whole entry, looked up): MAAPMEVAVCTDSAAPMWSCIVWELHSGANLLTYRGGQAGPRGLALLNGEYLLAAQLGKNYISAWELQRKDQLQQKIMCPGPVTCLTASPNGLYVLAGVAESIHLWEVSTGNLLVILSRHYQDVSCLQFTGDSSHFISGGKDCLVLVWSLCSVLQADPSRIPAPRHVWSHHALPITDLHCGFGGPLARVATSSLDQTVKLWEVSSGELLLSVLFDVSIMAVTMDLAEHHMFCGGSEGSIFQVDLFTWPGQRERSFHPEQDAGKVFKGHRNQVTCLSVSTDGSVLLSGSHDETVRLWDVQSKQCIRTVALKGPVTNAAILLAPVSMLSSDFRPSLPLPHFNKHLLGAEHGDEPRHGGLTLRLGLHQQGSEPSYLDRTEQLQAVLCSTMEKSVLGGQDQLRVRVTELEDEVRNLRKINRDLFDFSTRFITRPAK
Sequence of UniProt Q6VEQ5 (Q6VEQ5 whole entry, looked up): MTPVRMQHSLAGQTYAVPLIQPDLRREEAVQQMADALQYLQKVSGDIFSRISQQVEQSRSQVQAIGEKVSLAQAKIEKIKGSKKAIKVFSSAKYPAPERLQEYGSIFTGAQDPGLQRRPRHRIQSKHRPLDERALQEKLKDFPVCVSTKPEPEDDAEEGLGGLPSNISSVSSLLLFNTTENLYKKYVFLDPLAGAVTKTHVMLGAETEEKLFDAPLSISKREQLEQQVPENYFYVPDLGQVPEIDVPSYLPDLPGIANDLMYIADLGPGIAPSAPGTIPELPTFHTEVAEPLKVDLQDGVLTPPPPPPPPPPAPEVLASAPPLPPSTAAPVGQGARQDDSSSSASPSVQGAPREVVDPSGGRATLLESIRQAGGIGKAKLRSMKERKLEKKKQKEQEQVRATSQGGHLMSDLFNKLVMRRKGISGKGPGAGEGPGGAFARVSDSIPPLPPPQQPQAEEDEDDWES
Sequence of UniProt Q15642 (Q15642 whole entry, looked up): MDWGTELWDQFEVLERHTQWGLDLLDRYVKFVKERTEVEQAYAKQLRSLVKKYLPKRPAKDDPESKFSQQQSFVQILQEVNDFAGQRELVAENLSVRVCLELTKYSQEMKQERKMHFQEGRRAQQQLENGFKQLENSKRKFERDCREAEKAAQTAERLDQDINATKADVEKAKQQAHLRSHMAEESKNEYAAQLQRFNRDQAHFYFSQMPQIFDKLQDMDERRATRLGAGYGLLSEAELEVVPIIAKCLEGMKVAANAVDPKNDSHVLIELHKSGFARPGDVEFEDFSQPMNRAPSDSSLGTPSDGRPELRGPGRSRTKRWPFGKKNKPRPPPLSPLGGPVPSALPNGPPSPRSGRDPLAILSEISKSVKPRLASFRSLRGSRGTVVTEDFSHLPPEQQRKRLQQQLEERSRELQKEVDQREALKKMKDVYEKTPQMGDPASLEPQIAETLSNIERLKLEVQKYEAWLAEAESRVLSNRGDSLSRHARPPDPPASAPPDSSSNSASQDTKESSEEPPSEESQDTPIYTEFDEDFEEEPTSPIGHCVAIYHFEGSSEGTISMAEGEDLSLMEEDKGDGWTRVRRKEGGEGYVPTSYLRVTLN

Row | Target | log2 fold change [1] | log2 fold change (crizotinib) | log2 fold change [2] | log2 fold change [3] | log2 fold change (duvelisib) | log2 fold change (gandotinib) | log2 fold change (tozasertib) | log2 fold change [4] | log2 fold change (doramapimod) | log2 fold change (ispinesib)
1 | TRMT61A (UniProt Q96FX7) | -0.017 | -0.046 | -0.201 | 0.168 | -0.004 | 0.168 | -0.016 | 0.106 | 0.011 | -0.093
2 | TPM2 (UniProt P07951) | -0.016 | -0.012 | -0.167 | -0.29 | -0.131 | -0.046 | 0 | -0.117 | 0.059 | 0.122
3 | VPS39 (UniProt Q96JC1) | -0.037 | -0.239 (active) | 0.026 | 0.021 | 0.011 | -0.126 | -0.033 | 0.025 | 0.008 | -0.187
4 | VPS11 (UniProt Q9H270) | 0.009 | -0.373 (active) | -0.039 | 0.054 | -0.016 | -0.111 | 0.034 | 0.095 | -0.029 | -0.226
5 | WBP4 (UniProt O75554) | -0.032 | 0.059 | 0.004 | -0.015 | 0.011 | -0.022 | -0.016 | 0.01 | 0.018 | -0.044
6 | TXNRD1 (UniProt Q16881) | 0.075 | -0.043 | 0.079 | -0.053 | 0.047 | -0.045 | -0.036 | -0.007 | -0.028 | -0.009
7 | VRK2 (UniProt Q86Y07) | 0.048 | -0.16 | 0.015 | 0.472 (active) | -0.01 | -0.08 | -0.057 | 0.012 | 0.026 | -0.115
8 | UBXN10 (UniProt Q96LJ8) | -0.03 | -0.121 | -0.091 | -0.09 | -0.017 | 0.161 | -0.122 | -0.008 | -0.014 | -0.124
9 | WASH2P (UniProt Q6VEQ5) | -0.002 | -0.321 (active) | -0.017 | 0.021 | -0.02 | -0.03 | -0.071 | -0.038 | 0.041 | -0.358 (active)
10 | UBA1 (UniProt P22314) | 0.127 | -0.338 | 0.091 | 0.017 | -0.014 | -0.068 | 0.066 | 0.148 | -0.031 | -0.11
11 | TNPO3 (UniProt Q9Y5L0) | -0.028 | -0.151 | 0.025 | -0.124 | -0.008 | -0.143 | 0.087 | 0.046 | -0.046 | 0.008
12 | XPO5 (UniProt Q9HAV4) | -0.008 | -0.052 | 0.021 | -0.026 | 0.007 | -0.192 | 0.03 | 0.064 | -0.043 | -0.079
13 | WDR61 (UniProt Q9GZS3) | 0.043 | -0.044 | 0.071 | -0.056 | 0.059 | -0.099 | -0.072 | -0.017 | -0.004 | -0.028
14 | VPS41 (UniProt P49754) | 0.003 | -0.213 | -0.009 | 0.03 | 0.008 | -0.117 | 0.01 | 0.046 | 0.034 | -0.138
15 | WDR37 isoform 2 (UniProt Q9Y2I8) | 0.026 | 0 | 0.041 | 0.11 | -0.113 | 0.069 | 0.055 | 0.15 | 0.02 | 0.055
16 | TMEM223 (UniProt A0PJW6) | -0.008 | -0.045 | 0.038 | 0.002 | 0.043 | -0.14 | 0.061 | 0 | 0.015 | -0.254 (active)
17 | USP9X (UniProt Q93008) | -0.008 | -0.159 | -0.024 | 0.033 | 0.001 | -0.125 | 0 | 0.053 | 0.016 | -0.058
18 | WARS2 (UniProt Q9UGM6) | -0.062 | 0.09 | 0.065 | 0.027 | 0.079 | 0.006 | -0.001 | 0.04 | 0.017 | -0.085
19 | VPS33A (UniProt Q96AX1) | -0.031 | -0.218 | 0.014 | 0.043 | 0.029 | -0.091 | 0.036 | 0.049 | -0.017 | -0.154
20 | WDR11 (UniProt Q9BZH6) | -0.064 | -0.007 | 0.111 | 0.059 | 0.029 | -0.291 | -0.049 | -0.051 | 0.056 | -0.133
21 | WDR46 (UniProt O15213) | -0.05 | 0.008 | -0.731 | 0.445 | -0.199 | 0.27 | 0.068 | 0.032 | 0.142 | -0.081
22 | VPS35L (UniProt Q7Z3J2) | 0.054 | -0.128 | -0.043 | 0.186 | 0.033 | 0 | 0.026 | 0.023 | 0.02 | -0.11
23 | WASHC2C, A0A096LPC5 | -0.078 | -0.363 | 0.031 | 0.025 | 0.15 | 0.189 | 0.007 | -0.053 | 0.02 | -0.135
24 | TOMM5 isoform 2 (UniProt Q8N4H5) | 0.043 | 0.139 | 0.124 | -0.053 | 0.075 | 0.136 | -0.008 | -0.023 | -0.078 | -0.051
25 | WDR18 (UniProt Q9BV38) | -0.023 | -0.008 | -0.022 | -0.102 | -0.012 | -0.021 | 0.022 | -0.009 | 0.026 | 0.027
26 | TMEM63B (UniProt Q5T3F8) | -0.127 | 0.045 | -0.042 | -0.014 | -0.085 | -0.028 | -0.007 | 0.015 | -0.047 | -0.312 (active)
27 | TRIP10 isoform 2 (UniProt Q15642) | 0.132 | 0.056 | -0.007 | 0.108 | 0.001 | 0.147 | 0.101 | -0.089 | -0.035 | 0.309

— the supplement of paper PMC10849652
